LDHA block: blocks human lactate dehydrogenase A; purified LDHA, NADH/diaphorase-resazurin fluorescence; active compounds read low; hit rate 0.15% among 480,000; P00338; AID 1347041; activity change, % (values are at about 110 or 230 µM); in the data active = activity change below about -30%; inconclusive = mostly about -25% to -30%;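 also: plate controls were DMSO wells for no effect and wells without enzyme for full effect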
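Human LDH5 (2 nM) was incubated with 0.06 mM NADH and 0.2 mM pyruvate for 5 min at room temperature in Tris pH 7.4. Remaining NADH was coupled through diaphorase/resazurin, and resorufin fluorescence was read at 0 and 20 min.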
Chronic BCR inh: chronic active BCR signaling inhibition | hit rate 0.05% among 340,000 | ABC-DLBCL IkBa-CBG/CBR reporter, luminescence ratio, 4 h | Potency, µM (doses to about 46.1 µM), without a hit: at the top dose activity change, negative = inhibition, actives largely listed as inhibitors | AID 493014; active = well fitted inhibition curve with a large enough effect in the signal ratio, with a control signal flat, not every such curve was filed as active; inconclusive = small, poorly fitted or top-dose-only effect, or effect the other way, or a change in a side signal; the % refers to the signal ratio;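 also: potency is read from the fitted curve at half-maximal effect; plate controls were basal doxycycline-induced cells for no effect and cells given 10 µM MG132 for full effect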
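Cell line TMD8 (human ABC DLBCL), stably expressing tet-inducible CBG68-IkBa fusion and CBR; IMDM/0.5% FBS; cpd up to 46 uM; dox induction, 4 h, 37C/5% CO2; dual luminescence; green/red ratio; MG132 control.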
KCNH2 3.1 block: inhibitors of human KCNH2 3.1 potassium channel isoform. U2OS KCNH2 3.1, thallium flux FluxOr; active compounds read low. activity change, % (tested at about 1.8 µM). hit rate 0.95% among 340,000. AID 720553;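 active = maximum activity change below -70%; inconclusive = maximum activity change from -70% to -50%; inactive = maximum activity change above -50%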;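 also: thallium influx rate constant from kinetic fluorescence after stimulation buffer; % is scaled to controls: 0 for no effect and ±100 for the full control effect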
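Channel expression came from 3.1 mutant virus (1.77 x 10^8 /mL) applied to suspended U2OS cells for 4 h. Flux was tracked with FluxOr dye plus Red40 quencher, and kinetic rate constants normalized to controls.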
KCNH2 WT inh: KCNH2 (human, wildtype) channel inhibition; Q12809; U2OS, BacMam KCNH2, thallium flux FluxOr; active compounds read low; activity change, % at 1.84 µM; hit rate 0.37% among 340,000; AID 720551;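 active = maximum activity change below -70%; inconclusive = maximum activity change between -70% and -50%; inactive = maximum activity change above -50%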; also: % is scaled to controls: 0 for no effect and ±100 for the full control effect
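U2OS cells were transduced with wild-type KCNH2 virus (2.03 x 10^8 / mL) for 4 h at room temperature, then cultured overnight at 37 C. Thallium flux was read with FluxOr dye. Rate constants were normalized to DMSO controls.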
12-LOX inh: inhibitors of human 12S-lipoxygenase ALOX12; purified 12hLO, xylenol orange hydroperoxide absorbance; P18054; Potency, µM (series often up to 108 µM), without a hit: top-dose activity change, negative = inhibition, most hits filed as inhibitors; AID 1671190; hit rate 1.1% among 580,000; active = well fitted inhibition curve with a large enough effect; inconclusive = small, poorly fitted or top-dose-only effect, or another doubt; inactive = no such curve, though single readings can be large or run the other way; also: potency is read from the fitted curve at half-maximal effect; % is scaled to controls: 0 for no effect and ±100 for the full control effect
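Purified human 12hLO (150 nM final) in 25 mM Hepes, 0.01% Triton X-100, pH 7.0 was preincubated 15 min at room temperature with compound. Then 40 uM arachidonic acid was added, 30 min. Hydroperoxide was read by Fe-XO absorbance ratio 573/405 nm.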
ClpP mod: qHTS Assay for Activators of ClpP. purified B. subtilis ClpP, FRET peptide cleavage, 20 min. Potency, µM (titrated, usually from 57.5 µM), without a hit: top-dose activity change, negative = active. hit rate 1.9% among 340,000. AID 651965, 2013; active = well fitted falling curve with a large enough effect; inconclusive = small, poorly fitted or top-dose-only effect; inactive = no such curve, though single readings can be large or run the other way; also: potency is read from the fitted curve at half-maximal effect; the source files actives as falling curves though it sought activators and does not explain the sign; nearly all actives have a fitted effect of over 65% in size
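Purified B. subtilis ClpP, 10 microg/mL final in Tris/HCl pH8 with KCl, BSA, glycerol and Tween-20, cleaved an Abz/nitrotyrosine-quenched decapeptide. Fluorescence (ex 320, em 430) was read at 0 and 20 min at room temperature. Delta was normalized to 5.8 microM ADEP and DMSO/no-enzyme controls.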
The depositor's hits bear a star; ? = inconclusive; . = no result given. Rows were chosen to be rich in hits. Some 3% of all compounds tested hit in one or more screens of this group.

SMILES	LDHA block	Chronic BCR inh	KCNH2 3.1 block	KCNH2 WT inh	12-LOX inh	ClpP mod
Cn1c(=O)c2c(nc(Nc3ccc(Cl)c(Cl)c3)n2CC(=O)O)n(C)c1=O	-7	.	.	.	-59%	.
COc1ccc(C(=O)NC(C(=O)N2CCCC2)C2CCN(C(=O)c3ccc(OC)cc3)CC2)cc1 (stereo not given)	.	.	.	.	52%	.
Cc1ccc(S(=O)(=O)N(CC(=O)Nc2ccc(Cl)c([N+](=O)[O-])c2)C2CCCCC2)cc1	-7	?	1	2	3%	28µM*
CCO/C=C/C(O)(CNC(=O)c1ccc(C(C)(C)C)cc1)C(F)(F)F (stereo not given)	-1	?	-72*	6	-7%	1%
Cc1ccccc1NC(=O)c1sc2c(c1C)C(c1cccs1)CC(=O)N2 (stereo not given)	2	.	.	.	25µM*	.
Cc1cccc(C(=O)NC(=S)Nc2ccc(S(=O)(=O)N3CCCCC3)cc2)c1	-4	0%	-15	0	11µM*	-16%
N#Cc1ccc(/C=N/Nc2ccccc2C(F)(F)F)cc1	0	.	.	.	10µM*	.
COC[C@H]1CCCN1C(=O)C[C@@H]1O[C@H](CNS(=O)(=O)c2ccccc2)[C@@H](O)[C@H]1O	.	.	.	.	40µM*	.
COc1ccc(-c2nc(-c3cccc(C)c3)no2)cc1OC	-10	8%	-7	-7	20%	25µM*
CC(C)C1N=C2c3ccccc3N=C(SCC(=O)NCCc3ccc(S(N)(=O)=O)cc3)N2C1=O (stereo not given)	2	9%	-3	0	-8%	32µM*
COc1ccc2nc(NC(=O)C3CCCO3)sc2c1 (stereo not given)	-3	?	6	2	?	0%
O=C(Nc1cccc(-c2csc(Nc3ccc(Cl)cc3)n2)c1)c1ccccc1	-3	9%	-14	19	?	-2%
CCCSc1nnc(NC(=O)CSc2sc3c(O)cc(=O)[nH]c3c2C#N)s1	-2	0%	9	0	50µM*	.
O=C(Nn1cnnc1)c1ccc(Br)s1	-9	4%	-186*	-1	0%	-6%
COC(=O)c1ccc(OS(=O)(=O)N(C)C)cc1	-1	?	-11	-227*	1%	1%
Cc1ccc(Nc2c(-c3ccc(C)o3)nc3cccc(C)n23)cc1	8	.	.	.	45µM*	4%
Cc1ccccc1CNC(=O)C(=O)NCCC1CCCCN1S(=O)(=O)c1cccs1 (stereo not given)	-6	?	-166*	-144*	-6%	-23%
CC1(C)Cc2c(C#N)c(N3CCN(C(=O)c4ccccc4)CC3)nc(Cc3ccccc3)c2CO1	-10	?	-14	6	0%	32µM*
CC(=C/c1ccccc1)/C=N/Nc1ccc(Cl)cc1	2	.	.	.	22%	.
C=C(C)c1cccc(C(C)(C)NC(=O)N2CCN(C(=O)OCC)CC2)c1	0	.	-71*	-1	9%	0%
Cc1ncc(CO)c(/C=N/NC(=S)Nc2ccc(F)cc2)c1O	1	-11%	10	6	40µM*	-13%
CC(=O)Nc1ccc2nc(-c3cccs3)[nH]c2c1	-9	?	-1	8	0%	-12%
Cn1c(=O)[nH]c(=O)c2c1nc(N1CCOCC1)n2Cc1cccc(Br)c1	-3	.	.	.	-4%	.
Cc1ccc(-c2cnc(SCC(=O)Nc3ccc(F)c(F)c3)o2)cc1C	0	.	.	.	-12%	.
O=c1c2ccccc2nc(SCc2nnc(-c3ccccc3)o2)n1-c1ccc(F)cc1F	1	-10%	-15	-3	0%	25µM*
CCOC(=O)c1cc(-c2ccccc2)sc1NC(=S)Nc1cccc(C)n1	-8	-5%	2	6	20µM*	-1%
O=C(CNC(=O)c1ccc2c(c1)OCO2)Nc1ccc2c(c1)Cc1ccccc1-2	-7	.	.	.	-18%	.
CCCCN1/C(=C/c2ccc3ccccc3[n+]2CC)Sc2ccccc21	?	3%	10	3	.	.

Assay outcomes from PubChem BioAssay.
